Measurements from the supplement of paper PMC10849652.
Targets with a hit are over-represented here; the source holds about 8,800 in all. About 0.5% of all pairs of compound and target were hits.

Experiments:
Experiment in all cases: log2 fold change, soluble protein after heating vs DMSO (PISA); higher = thermal stabilisation; K562 lysate, 10 uM; active = over 0.2 and 3.5 SD of the protein, either way, in both replicates (recomputed)
ibrutinib = compound: C=CC(=O)N1CCC[C@@H](n2nc(-c3ccc(Oc4ccccc4)cc3)c3c(N)ncnc32)C1 [ibrutinib]
Summary of the method: (§1)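 Quantification was by TMTpro 16plex LC-MS/MS with equalised channel sums, applied to the supernatant after 21,000xg for 90 min. Samples were crude K562 extract at 1 mg/mL protein in PBS pH 7.4 with 1 mM MgCl2, treated with 10 μM compound for 30 min, heated for 3 min across 48°C-58°C, pooled and brought to 0.5% NP-40 at 4°C. Values are log-two fold changes in thermal stability relative to solvent controls, from duplicates.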

[1] = compound: CC(=O)c1cnc2ccc(-c3cc(Cl)c(O)c(Cl)c3)nc2c1N[C@H]1CC[C@H](CN(C)C)CC1
Summary of the method: as §1

[2] = compound: CC1=C(C(CC(=O)N1)C2=CC=C(C=C2)C(F)(F)F)C(=O)NC3=C(C=C4C(=C3)C=NN4)F
Summary of the method: as §1

[3] = compound: CC1=CC=C(C=C1)SC2=C3C=C(SC3=CN=C2)C(=O)N
Summary of the method: as §1

[4] = compound: CCCS(=O)(=O)Nc1ccc(F)c(C(=O)c2c[nH]c3ncc(Cl)cc23)c1F
Summary of the method: as §1

barasertib = compound: CCN(CCCOc1ccc2c(Nc3cc(CC(=O)Nc4cccc(F)c4)[nH]n3)ncnc2c1)CCOP(=O)(O)O [barasertib]
Summary of the method: as §1

volasertib = compound: CC[C@@H]1C(=O)N(C)c2cnc(Nc3ccc(C(=O)N[C@H]4CC[C@H](N5CCN(CC6CC6)CC5)CC4)cc3OC)nc2N1C(C)C [volasertib]
Summary of the method: as §1

ralimetinib = compound: CC(C)(C)Cn1c(N)nc2ccc(-c3[nH]c(C(C)(C)C)nc3-c3ccc(F)cc3)nc21 [ralimetinib]
Summary of the method: as §1

[5] = compound: CC(C)(O)CC(=O)NCCn1ccc2ncnc(Nc3ccc(Oc4cccc(C(F)(F)F)c4)c(Cl)c3)c21
Summary of the method: as §1

[6] = compound: CC(C)C1=C2N=C(C=C(N2N=C1)NCC3=CC=CC=C3)NCCCCCCN
Summary of the method: as §1

[7] = compound: CC1=C(C2=C(C=C1)C(=O)C3=CC=CC=C3N2CCCN)C
Summary of the method: as §1

[8] = compound: CC1=C(C=C(C=C1)NC(=O)C2=CC(=CC=C2)N(C)C)NC(=O)C3=CC=C(C=C3)O
Summary of the method: as §1

vemurafenib = compound: CCCS(=O)(=O)Nc1ccc(F)c(C(=O)c2c[nH]c3ncc(-c4ccc(Cl)cc4)cc23)c1F [vemurafenib]
Summary of the method: as §1

[9] = compound: CC[C@@H]1C(=O)N(C)c2cnc(Nc3ccc(C(=O)NC4CCN(C)CC4)cc3OC)nc2N1C1CCCC1
Summary of the method: as §1

[10] = compound: CCn1c(C(=O)N(C2CC2)C2CC2)cc2c3c(ncn3C)c(Nc3cc(C)n(C)n3)nc21
Summary of the method: as §1

[11] = compound: CCn1cc(-c2ccnc3[nH]c(-c4cccc(CN(C)C)c4)cc23)c(-c2ccc(NC(=O)N(C)C)cc2)n1
Summary of the method: as §1

[12] = compound: CN1CCC(CNc2ccc3ncc(-c4cccc(OC(F)(F)F)c4)n3n2)CC1
Summary of the method: as §1

saracatinib = compound: CN1CCN(CCOc2cc(OC3CCOCC3)c3c(Nc4c(Cl)ccc5c4OCO5)ncnc3c2)CC1 [saracatinib]
Summary of the method: as §1

[13] = compound: CC1=C(C=C(C=C1)NC(=O)C2=CC(=CC=C2)C(C)(C)C#N)NC3=CC4=C(C=C3)N=CN(C4=O)C
Summary of the method: as §1

sotrastaurin = compound: CN1CCN(c2nc(C3=C(c4c[nH]c5ccccc45)C(=O)NC3=O)c3ccccc3n2)CC1 [sotrastaurin]
Summary of the method: as §1

Measured: log2 fold change

ADK, A0A5F9ZH76
inactive: ibrutinib 0.168 | [1] 0.005 | [2] -0.156 | [3] 0 | [4] -0.174 | barasertib -0.019 | volasertib 0.167

ANKRD30B (UniProt Q9BXX2)
Sequence of UniProt Q9BXX2 (Q9BXX2 whole entry, looked up): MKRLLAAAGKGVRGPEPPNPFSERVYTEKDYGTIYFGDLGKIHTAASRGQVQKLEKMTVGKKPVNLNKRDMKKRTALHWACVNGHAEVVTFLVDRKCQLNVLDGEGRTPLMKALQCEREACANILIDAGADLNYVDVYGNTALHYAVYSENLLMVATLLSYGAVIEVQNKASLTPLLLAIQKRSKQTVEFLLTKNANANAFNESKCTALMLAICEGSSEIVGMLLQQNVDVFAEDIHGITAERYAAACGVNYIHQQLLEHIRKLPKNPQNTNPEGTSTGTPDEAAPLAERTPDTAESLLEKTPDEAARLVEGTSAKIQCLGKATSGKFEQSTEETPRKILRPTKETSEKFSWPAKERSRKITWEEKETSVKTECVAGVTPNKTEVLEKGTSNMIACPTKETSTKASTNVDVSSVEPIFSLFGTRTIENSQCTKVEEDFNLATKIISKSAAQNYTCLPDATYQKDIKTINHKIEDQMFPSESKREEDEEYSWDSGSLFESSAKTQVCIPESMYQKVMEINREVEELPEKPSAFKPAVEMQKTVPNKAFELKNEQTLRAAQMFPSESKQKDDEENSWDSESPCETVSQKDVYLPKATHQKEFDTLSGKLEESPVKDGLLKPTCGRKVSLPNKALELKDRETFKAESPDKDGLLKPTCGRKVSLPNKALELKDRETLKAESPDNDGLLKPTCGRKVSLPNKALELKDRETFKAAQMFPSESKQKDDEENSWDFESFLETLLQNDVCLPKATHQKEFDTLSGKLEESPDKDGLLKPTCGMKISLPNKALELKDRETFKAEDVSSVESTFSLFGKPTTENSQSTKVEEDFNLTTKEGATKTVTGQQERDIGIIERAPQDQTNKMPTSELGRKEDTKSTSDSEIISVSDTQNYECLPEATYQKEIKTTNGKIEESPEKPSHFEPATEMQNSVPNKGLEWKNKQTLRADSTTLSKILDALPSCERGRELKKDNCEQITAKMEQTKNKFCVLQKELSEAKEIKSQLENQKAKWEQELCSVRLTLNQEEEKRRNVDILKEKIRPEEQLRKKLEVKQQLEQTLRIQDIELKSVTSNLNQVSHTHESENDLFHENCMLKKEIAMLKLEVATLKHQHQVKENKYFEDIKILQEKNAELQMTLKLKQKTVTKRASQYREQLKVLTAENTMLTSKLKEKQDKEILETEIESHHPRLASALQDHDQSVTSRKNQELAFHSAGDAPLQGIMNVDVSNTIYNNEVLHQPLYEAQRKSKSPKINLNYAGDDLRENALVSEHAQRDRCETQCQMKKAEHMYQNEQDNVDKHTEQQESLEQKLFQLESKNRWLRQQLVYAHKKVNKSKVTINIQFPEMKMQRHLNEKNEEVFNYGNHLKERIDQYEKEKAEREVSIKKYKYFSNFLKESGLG
inactive: ibrutinib -0.063 | [1] -0.086 | ralimetinib -0.007 | [5] -0.16 | [6] 0.038 | [2] -0.098 | [7] -0.064 | [8] 0.024 | [3] -0.167 | vemurafenib 0.136 | [4] 0.024 | barasertib 0.047 | [9] 0.012 | volasertib 0.003 | [10] -0.055 | [12] 0.281 | saracatinib 0.04
active: [11] -0.755

ADAM17 (UniProt P78536)
Sequence of UniProt P78536 (P78536 whole entry, looked up): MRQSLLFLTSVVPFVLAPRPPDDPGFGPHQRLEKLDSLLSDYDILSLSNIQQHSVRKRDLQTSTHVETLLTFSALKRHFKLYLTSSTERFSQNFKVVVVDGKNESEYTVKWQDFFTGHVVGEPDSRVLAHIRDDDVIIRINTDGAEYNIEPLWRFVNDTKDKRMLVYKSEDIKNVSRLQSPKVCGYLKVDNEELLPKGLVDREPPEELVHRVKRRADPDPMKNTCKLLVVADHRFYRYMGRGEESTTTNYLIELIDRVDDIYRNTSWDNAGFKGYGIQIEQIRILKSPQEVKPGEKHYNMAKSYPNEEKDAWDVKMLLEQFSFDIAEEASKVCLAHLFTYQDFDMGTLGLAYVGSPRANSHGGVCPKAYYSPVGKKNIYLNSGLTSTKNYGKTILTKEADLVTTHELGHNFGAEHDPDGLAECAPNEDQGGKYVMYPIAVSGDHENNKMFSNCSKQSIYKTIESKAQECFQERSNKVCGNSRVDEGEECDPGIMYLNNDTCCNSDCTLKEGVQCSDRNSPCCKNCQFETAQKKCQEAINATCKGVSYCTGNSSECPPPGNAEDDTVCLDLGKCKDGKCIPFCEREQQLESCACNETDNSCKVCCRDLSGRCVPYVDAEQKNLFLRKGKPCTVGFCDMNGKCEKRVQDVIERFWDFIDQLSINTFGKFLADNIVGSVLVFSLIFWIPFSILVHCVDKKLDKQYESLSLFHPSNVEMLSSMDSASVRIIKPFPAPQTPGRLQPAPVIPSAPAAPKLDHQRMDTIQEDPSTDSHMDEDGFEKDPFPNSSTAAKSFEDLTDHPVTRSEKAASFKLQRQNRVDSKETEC
inactive: ibrutinib 0.037 | ralimetinib -0.012 | [5] -0.032 | [6] -0.056 | [2] 0.16 | [7] -0.029 | [13] -0.013 | [8] -0.027 | vemurafenib 0.071 | barasertib -0.184 | [9] -0.151 | [10] -0.027 | [11] 0.065 | [12] 0.001 | saracatinib -0.011 | sotrastaurin 0.002

ANKRD44 isoform 2 (UniProt Q8N8A2)
Sequence of UniProt Q8N8A2 (Q8N8A2 whole entry, looked up): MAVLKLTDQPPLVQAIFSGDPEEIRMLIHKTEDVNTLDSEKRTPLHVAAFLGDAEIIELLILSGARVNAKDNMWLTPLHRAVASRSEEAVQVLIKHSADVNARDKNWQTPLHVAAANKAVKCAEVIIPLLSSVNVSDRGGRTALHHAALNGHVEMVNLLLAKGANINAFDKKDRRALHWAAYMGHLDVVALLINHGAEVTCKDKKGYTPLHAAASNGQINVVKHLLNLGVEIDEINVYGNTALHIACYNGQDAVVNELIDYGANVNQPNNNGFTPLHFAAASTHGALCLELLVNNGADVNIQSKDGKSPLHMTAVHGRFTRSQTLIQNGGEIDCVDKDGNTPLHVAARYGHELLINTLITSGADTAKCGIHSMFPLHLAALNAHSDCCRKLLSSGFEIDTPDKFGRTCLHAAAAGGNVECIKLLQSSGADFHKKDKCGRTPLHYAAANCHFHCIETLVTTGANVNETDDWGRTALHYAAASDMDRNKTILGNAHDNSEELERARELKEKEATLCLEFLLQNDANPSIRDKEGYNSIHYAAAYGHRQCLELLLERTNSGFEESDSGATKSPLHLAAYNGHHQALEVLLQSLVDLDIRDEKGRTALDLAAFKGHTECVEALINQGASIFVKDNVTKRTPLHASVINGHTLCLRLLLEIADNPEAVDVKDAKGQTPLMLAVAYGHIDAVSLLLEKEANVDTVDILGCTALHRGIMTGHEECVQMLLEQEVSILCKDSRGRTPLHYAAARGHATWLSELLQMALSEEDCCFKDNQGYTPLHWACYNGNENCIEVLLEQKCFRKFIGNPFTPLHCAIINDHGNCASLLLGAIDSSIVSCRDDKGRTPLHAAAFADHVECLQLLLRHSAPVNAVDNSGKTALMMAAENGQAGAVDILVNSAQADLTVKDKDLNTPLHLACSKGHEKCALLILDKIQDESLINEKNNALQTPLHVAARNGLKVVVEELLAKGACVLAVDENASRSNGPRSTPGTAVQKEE
active: [11] -1.9
inactive: ibrutinib -0.131 | [1] 0.067 | [6] -0.026 | [2] 0.075 | [3] -0.029 | vemurafenib 0.056 | [4] 0.019 | barasertib 0.058 | [9] -0.308 | volasertib 0.054 | [12] 0.616

ACYP2 (UniProt P14621)
Sequence of UniProt P14621 (P14621 whole entry, looked up): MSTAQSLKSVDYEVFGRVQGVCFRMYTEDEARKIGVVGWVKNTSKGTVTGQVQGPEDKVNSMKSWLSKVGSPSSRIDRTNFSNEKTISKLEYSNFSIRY
inactive: ibrutinib 0.086 | [1] 0.004 | ralimetinib 0.026 | [5] -0.018 | [6] 0.044 | [2] 0.047 | [13] -0.036 | [8] 0.025 | [3] 0.04 | vemurafenib -0.245 | [4] -0.023 | barasertib 0.04 | volasertib 0.011 | [10] -0.007 | [11] 0.189 | [12] -0.036 | sotrastaurin -0.019

AP3D1 isoform 2 (UniProt O14617)
Sequence of UniProt O14617 (O14617 whole entry, looked up): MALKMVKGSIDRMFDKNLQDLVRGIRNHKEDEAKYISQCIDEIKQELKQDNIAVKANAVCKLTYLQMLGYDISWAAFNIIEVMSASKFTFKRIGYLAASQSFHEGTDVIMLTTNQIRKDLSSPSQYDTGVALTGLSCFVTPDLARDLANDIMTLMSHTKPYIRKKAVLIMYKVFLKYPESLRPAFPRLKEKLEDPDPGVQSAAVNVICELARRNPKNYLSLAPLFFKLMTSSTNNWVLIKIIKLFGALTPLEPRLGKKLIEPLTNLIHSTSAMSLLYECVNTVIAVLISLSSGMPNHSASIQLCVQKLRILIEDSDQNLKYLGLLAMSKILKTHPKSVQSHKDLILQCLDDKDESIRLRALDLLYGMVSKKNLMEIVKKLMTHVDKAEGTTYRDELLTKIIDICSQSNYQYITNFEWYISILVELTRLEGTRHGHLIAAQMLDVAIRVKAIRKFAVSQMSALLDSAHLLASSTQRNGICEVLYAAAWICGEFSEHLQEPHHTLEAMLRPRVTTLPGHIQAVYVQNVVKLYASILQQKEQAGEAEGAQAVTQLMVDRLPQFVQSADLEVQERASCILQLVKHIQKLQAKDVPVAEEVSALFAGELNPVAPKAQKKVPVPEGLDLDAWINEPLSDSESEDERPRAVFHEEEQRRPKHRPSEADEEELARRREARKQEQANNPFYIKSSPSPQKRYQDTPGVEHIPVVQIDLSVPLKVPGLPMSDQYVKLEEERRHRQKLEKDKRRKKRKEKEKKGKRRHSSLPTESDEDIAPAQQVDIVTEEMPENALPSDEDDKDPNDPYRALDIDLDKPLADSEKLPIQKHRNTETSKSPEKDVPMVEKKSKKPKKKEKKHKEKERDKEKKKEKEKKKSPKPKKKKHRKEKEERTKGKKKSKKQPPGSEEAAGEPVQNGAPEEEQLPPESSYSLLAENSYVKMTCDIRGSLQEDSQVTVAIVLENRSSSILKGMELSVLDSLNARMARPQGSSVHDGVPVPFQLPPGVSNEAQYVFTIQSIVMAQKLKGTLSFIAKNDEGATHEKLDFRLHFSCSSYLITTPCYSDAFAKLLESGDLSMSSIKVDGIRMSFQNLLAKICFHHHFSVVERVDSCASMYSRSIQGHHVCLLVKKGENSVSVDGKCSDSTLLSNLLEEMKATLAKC
inactive: [1] -0.085 | [6] 0.09 | [2] 0.127 | [3] 0.053 | vemurafenib 0.002 | [4] -0.085 | volasertib -0.012 | [11] -0.231 | [12] 0.058

ABHD13 (UniProt Q7L211)
Sequence of UniProt Q7L211 (Q7L211 whole entry, looked up): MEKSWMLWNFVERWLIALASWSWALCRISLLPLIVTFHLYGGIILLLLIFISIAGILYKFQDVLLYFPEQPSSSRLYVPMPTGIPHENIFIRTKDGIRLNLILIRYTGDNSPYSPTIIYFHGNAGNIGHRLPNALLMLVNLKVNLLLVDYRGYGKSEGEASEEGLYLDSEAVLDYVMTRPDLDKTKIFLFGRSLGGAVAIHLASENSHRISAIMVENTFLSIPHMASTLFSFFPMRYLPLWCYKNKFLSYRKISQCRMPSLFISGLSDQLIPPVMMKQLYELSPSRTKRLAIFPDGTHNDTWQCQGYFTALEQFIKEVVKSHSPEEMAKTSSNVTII
active: [11] -0.543
inactive: ibrutinib 0.041 | [1] -0.017 | [2] -0.028 | [7] 0.196 | [13] 0.03 | [3] 0.003 | vemurafenib 0.069 | [4] -0.016 | barasertib 0.102 | [9] -0.107 | volasertib 0.06 | [12] 0.077 | saracatinib 0.179 | sotrastaurin -0.031

ABI1 isoform 6 (UniProt Q8IZP0)
inactive: [1] -0.034 | [3] -0.028 | [4] -0.219 | [9] 0.248 | volasertib 0.026
